In PubChem BioAssay AID2669 (National Center for Advancing Translational Sciences (NCATS), 2010):
“And” between values parts separate entries of the source, which are not always exact repeats. Equal entries are not always repeated. Results filed as inconclusive are left out. A number with no mark means an inactive call. The source made the active and inactive calls. Calls come from the whole dose curve; as a rule, active = well fitted inhibition curve with a large enough effect; inconclusive = small, poorly fitted or top-dose-only effect, or effect the other way; inactive = flat fitted curve, though single readings scatter.

Experiment: qHTS Assay Multiplex Screening to Identify Dual Action Probes in a Cell Model of Huntington: Cytoprotection (Protease relase)
Settings: PC12 HttQ103 cells, Cytotox-Glo protease release, 40 h; series mostly up to 46.1 µM; activity change, negative = inhibition: at the top concentration
Source text: NIH Chemical Genomics Center [NCGC]
NIH Molecular Libraries Probe Production centers Network [MLPCN]
Assay Submitter (PI): Wei Zheng
Huntington's disease is a neurodegenerative disorder caused by a trinucleotide repeat expansion in Exon 1 of the Huntingtin gene. The CAG trinucleotide encodes glutamine and polyglutamine expansions cause cell death in selective areas of the brain. Huntington polyglutamine repeats have the tendency to form aggregates which are observable in later stages of the disease. The exact nature of the aggregates, whether toxic, protective, or insignificant, is unclear.
A stable PC12 cell line containing a gene fusion of Exon 1 of the Huntingtin gene linked to GFP under the control of the inducible ecdysone promoter were used as the cell-based model of Huntington Disease for high throughput screening. Exon 1 of the Huntingtin gene contained an expansion of 103 polyglutamines (Q103) which, when expressed, caused cell death and distinct, bright GFP aggregates. The amount of cell death and the size and intensity of GFP aggregates increased over time and induction level. In the primary screen, cell death were quantified with a measurement of ATP content in the cells. A maximal 40-50% of cell death was observed when the Huntington gene was induced in this cell line.
We optimized this assay in a homogeneous 1536 well format. A quantitative high throughput screen (qHTS) was conducted on the PC12 cells which were induced to express the toxic fusion construct. Small molecules which prevented cell death were considered hits, and were further studied. The present assay is an alternate assay for cytoprotection using Promega's Cytotox-Glo reagent.
PC12 cells stably containing a construct with an ecdysone inducible promoter expressing GFP fused to the exon 1 of HTTQ103 (Huntington protein which containing a 103 ployglutamine expansion) were used.
NCGC Assay Protocol Summary:
Sequence, Parameter, Description
1, Reagent, 5 uL 1500 cells/well 1536 TC treated White clear bottom plate
2, Compound, 23 nL Tebufenozide inducer (100 nM final) to all columns
3, Compound, 23 nL 40 uM to 0.5 nM Libraries
5, Reagent, 2 ul Promega's Cytotox-Glo assay reagent
6, Detector, 4 sec integration with a Viewlux Luminescent
Media consisted of phenol red free DMEM + 5% equine serum (Hyclone # SH30072.03 ), 5% supplemented Bovine Calf Serum (Hyclone # SH30074.03 ), 1x pen/strep, no G418
For Cc1ccccc1N=C(N)Nc1ccccc1C, the “activity change, negative = inhibition” value was 0.765%. With O=Nc1c(-c2c(O)[nH]c3ccccc23)[nH]c2ccccc12 the Potency was 631 nM (active) and 1.41 µM (active). With CC(=O)Oc1cccc(C(=O)O)c1OC(C)=O the “activity change, negative = inhibition” value was 7.72%. In the case of COc1cc(Cc2cnc(N)nc2N)cc(OC)c1OC, the “activity change, negative = inhibition” value was 15.3%. With Fc1ccc(N2CCN(c3ncnc4nc[nH]c34)CC2)cc1 the Potency was 4.47 µM (active). In the case of COc1ccccc1-n1nnnc1S(=O)(=O)Cc1ccc(Cl)cc1, the Potency was 14.1 µM (active). In the case of Cn1nnnc1Sc1ncnc2scc(-c3ccc(S(C)(=O)=O)cc3)c12, the Potency was 11.2 µM (active). In the case of O=C(Nc1ccccc1)C1=C(O)CC(c2ccco2)CC1=Nc1ccccc1 (stereo not given), the “activity change, negative = inhibition” value was -8.66%. For CN1C(=O)CC(Sc2ncccc2C(=O)O)C1=O (stereo not given), the “activity change, negative = inhibition” value was 4.06%. With Cn1nnnc1Sc1ncnc2scc(-c3ccccc3C(F)(F)F)c12 the Potency was 20 µM (active). In the case of COc1ccc(CNC(=O)CN(C(=O)CCC(=O)Nc2ccccn2)c2ccccc2OC)cc1, the “activity change, negative = inhibition” value was -2.31%. For O=C(CNc1ccc(Oc2ccccc2)cc1)N1CCOCC1, the Potency was 14.1 µM (active). In the case of CC(=O)c1cccc(-c2csc3ncnc(Sc4nnnn4C)c23)c1, the Potency was 7.08 µM (active). In the case of O=C(NCN1C(=O)C2C3C=CC(C3)C2C1=O)Nc1ccccn1 (stereo not given), the “activity change, negative = inhibition” value was -2.64%. For O=C(O)c1cc(=O)c2ccc(Cl)cc2[nH]1, the “activity change, negative = inhibition” value was -5.11%. With COC(=O)C(O)(CC(=O)Nc1ccc(OC(F)(F)F)cc1)C(F)(F)F (stereo not given) the “activity change, negative = inhibition” value was -8.73%. With Cn1nnnc1Sc1ncnc2scc(-c3ccccc3[N+](=O)[O-])c12 the Potency was 20 µM (active). With CCOC(=O)c1noc(C)c1C(=O)Nc1cccc(F)c1 the Potency was 7.08 µM (active). With Cn1nnnc1Sc1ncnc2scc(-c3ccc(Br)cc3)c12 the Potency was 7.08 µM (active). With CN(C)CCCSc1ccccc1NC(=O)/C=C\c1ccccc1 the Potency was 6.31 µM (active). In the case of Cn1nnnc1Sc1ncnc2scc(I)c12, the Potency was 11.2 µM (active). For N#Cc1c(C(F)(F)F)cc(-c2ccc(Cl)cc2)[nH]c1=O, the Potency was 4.47 µM (active). For Cn1nnnc1Sc1ncnc2scc(-c3cccc(Cl)c3)c12, the Potency was 11.2 µM (active). With Cc1cc(C)n(S(=O)(=O)/C=C/c2ccccc2)n1 the “activity change, negative = inhibition” value was -19.1%. In the case of O=[N+]([O-])c1ccc(O)c2ncccc12, the Potency was 22.4 µM (active). For O=C(O)CCN1C(=O)/C(=C\c2ccc(-c3nc4ccccc4s3)o2)SC1=S, the Potency was 5.62 µM (active). In the case of COc1ccccc1-c1nnc(Sc2nc([N+](=O)[O-])nn2C)o1, the Potency was 12.6 µM (active). In the case of Cn1nnnc1Sc1ncnc2scc(-c3cccc(C(F)(F)F)c3)c12, the Potency was 14.1 µM (active). For Cn1nnnc1Sc1ncnc2scc(-c3ccccc3Cl)c12, the Potency was 15.8 µM (active). With Cc1cc(NC(=O)CCS(=O)(=O)c2nc(-c3ccccc3)cc(C(F)(F)F)n2)no1 the “activity change, negative = inhibition” value was 8.8%. With Cc1cc(C)nc(Sc2nc(C)nc3c2oc2ccccc23)n1 the “activity change, negative = inhibition” value was -11.1%. For Oc1ccc(/C=C/c2cc(O)cc(O)c2)cc1, the Potency was 2.24 µM (active). In the case of C#CCN(C)CCCOc1ccc(Cl)cc1Cl, the “activity change, negative = inhibition” value was 10.5%. With Cn1nnnc1Sc1ncnc2scc(-c3ccc(-c4ccccc4)cc3)c12 the Potency was 10 µM (active). For Cn1c(C(=O)N2CCN(c3ccc(Cl)cc3)CC2)cc2c(=O)[nH]c3ccccc3c21, the “activity change, negative = inhibition” value was -0.354%. For Cn1nnnc1Sc1ncnc2scc(-c3cccc(S(C)(=O)=O)c3)c12, the Potency was 7.08 µM (active). In the case of Cn1nnnc1Sc1ncnc2scc(-c3ccc4c(=O)ccoc4c3)c12, the Potency was 7.94 µM (active). For CC(=O)OCC1=C(C(=O)O)N2C(=O)[C@@H](NC(=O)Cc3cccs3)[C@H]2SC1, the “activity change, negative = inhibition” value was 6.82%. In the case of NC(=O)C1CCN(CCC(=O)Nc2ccc(Br)cc2)CC1, the “activity change, negative = inhibition” value was -9%. With Cn1nnnc1Sc1ncnc2scc(-c3ccc([N+](=O)[O-])cc3)c12 the Potency was 8.91 µM (active).
